# Records with an inconclusive call do not appear. Calls of active or inactive are those of the source. Unless noted, calls follow the shape of the full dose curve.
# Test: qHTS assay to identify small molecule agonists of the NFkB signaling pathway - cell viability counter screen (AID 1159515); also: nearly all actives have a fitted effect of over 55% in size
# Conditions: NFkB-bla ME-180 viability, CellTiter-Glo luminescence, 5 h; series mostly up to 61 µM
# Summary of the method: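 ME-180 NFkB-bla cells, 2,000/well; overnight attach; compound 5 hr, 37 C/5% CO2; LiveBLAzer substrate 1.5 hr RT; then CellTiter-Glo in same wells, 30 min RT, luminescence read.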
row,Compound,outcome
1,c1ccc2c(c1)CCCC2,inactive
2,CNc1cnn(-c2cccc(C(F)(F)F)c2)c(=O)c1Cl,inactive
3,CNC(=O)O/N=C/C(C)(C)S(C)(=O)=O,inactive
4,COC(C)(C)CCCC(C)C/C=C/C(C)=C/C(=O)OC(C)C (centres undefined),inactive
5,CN(C)C(=O)Nc1cccc(C(F)(F)F)c1,inactive
6,CN(C)NC(=O)CCC(=O)O,inactive
7,CN(C)C(=O)Cl,inactive
8,COP(=S)(OC)SCN1C(=O)c2ccccc2C1=O,inactive
9,COc1cc(-c2ccc(N)c(OC)c2)ccc1N,inactive
10,N#CN=C(N)N,inactive
11,O=S(=O)(O)OOS(=O)(=O)O,inactive
12,ClC(Cl)c1ccccc1,inactive
13,CCOc1ccc(N)cc1,inactive
14,O=C(O)COc1ccccc1,inactive
15,ClCCOCCCl,inactive
16,CC(C)(C)C(=O)CCl,inactive
17,C=CC(=O)OCC(CC)CCCC (centres undefined),inactive
18,CCNc1nc(Cl)nc(NC(C)C)n1,inactive
19,Oc1c(Br)cc(Br)cc1Br,inactive
20,CC(C)CCCCCCOC(=O)c1ccccc1C(=O)OCCCCCCC(C)C,inactive
21,CCCCCCCCCCCCCCCCCC(=O)O,inactive
22,OC[C@@H](O)[C@H]1O[C@@H]2O[C@H](C(Cl)(Cl)Cl)O[C@@H]2[C@H]1O,inactive

# Test: qHTS assay to identify small molecule agonists of the endoplasmic reticulum stress response signaling pathway (AID 1159516; active = well fitted activation curve with a large enough effect in the signal ratio in the repeat runs, not every such curve was filed as active; the % refers to the signal ratio)
# Conditions: ESRE-bla HeLa, ER stress beta-lactamase reporter, 5 h; series mostly up to 61 µM
# Summary of the method: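 HeLa ESRE-bla reporter line; cpd 5 h, 37 C/5% CO2; LiveBLAzer B/G FRET substrate 2 h RT; ex 405, em 460/530 nm.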
row,Compound,outcome
1,c1ccc2c(c1)CCCC2,inactive
2,CNc1cnn(-c2cccc(C(F)(F)F)c2)c(=O)c1Cl,inactive
3,CNC(=O)O/N=C/C(C)(C)S(C)(=O)=O,inactive
4,Nc1cccc(Cl)c1,inactive
5,CNC(=O)O/N=C(\SC)C(=O)N(C)C,inactive
6,COC(C)(C)CCCC(C)C/C=C/C(C)=C/C(=O)OC(C)C (centres undefined),inactive
7,CN(C)C(=O)Nc1cccc(C(F)(F)F)c1,inactive
8,CN(C)NC(=O)CCC(=O)O,inactive
9,CN(C)C(=O)Cl,inactive
10,Clc1cnc(Oc2ccc(Oc3ncc(Cl)cc3Cl)cc2)c(Cl)c1,inactive
11,COP(=S)(OC)SCN1C(=O)c2ccccc2C1=O,inactive
12,N#CN=C(N)N,inactive
13,O=S(=O)(O)OOS(=O)(=O)O,inactive
14,ClC(Cl)c1ccccc1,inactive
15,Cc1cc(Cl)ccc1OC(C)C(=O)O (centres undefined),inactive
16,COP(=S)(OC)Oc1ccc(SC)c(C)c1,inactive
17,CCOc1ccc(N)cc1,inactive
18,O=C(O)COc1ccccc1,inactive
19,ClCCOCCCl,inactive
20,CC(C)(C)C(=O)CCl,inactive
21,O=C(O)C(Br)Br,inactive
22,C=CC(=O)OCC(CC)CCCC (centres undefined),inactive
23,C/C=C/c1ccc2c(c1)OCO2,inactive
24,CCNc1nc(Cl)nc(NC(C)C)n1,inactive
25,Oc1c(Br)cc(Br)cc1Br,inactive
26,CN1C(=O)CCS(=O)(=O)C1c1ccc(Cl)cc1 (centres undefined),inactive
27,CC(C)CCCCCCOC(=O)c1ccccc1C(=O)OCCCCCCC(C)C,inactive
28,CCCCCCCCCCCCCCCCCC(=O)O,inactive
29,COS(=O)(=O)OC,inactive
30,OC[C@@H](O)[C@H]1O[C@@H]2O[C@H](C(Cl)(Cl)Cl)O[C@@H]2[C@H]1O,inactive

# Test: qHTS assay to identify small molecule agonists of the endoplasmic reticulum stress response signaling pathway - cell viability counter screen (AID 1159517);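 also: HeLa cells carrying an ER stress response element beta-lactamase reporter; nearly all actives have a fitted effect of over 50% in size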
# Conditions: ESRE-bla HeLa viability, CellTiter-Glo luminescence, 5 h; series mostly up to 61 µM
# Summary of the method: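 Steps: seed 1,500 ESRE-bla HeLa cells per well; incubate overnight at 37 C, 5% CO2; add compounds in DMSO for 5 hr; run FRET substrate 2 hr RT; add CellTiter-Glo, wait 30 min, read luminescence.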
row,Compound,outcome
1,c1ccc2c(c1)CCCC2,inactive
2,CNc1cnn(-c2cccc(C(F)(F)F)c2)c(=O)c1Cl,inactive
3,CNC(=O)O/N=C/C(C)(C)S(C)(=O)=O,inactive
4,Nc1cccc(Cl)c1,inactive
5,CNC(=O)O/N=C(\SC)C(=O)N(C)C,inactive
6,COC(C)(C)CCCC(C)C/C=C/C(C)=C/C(=O)OC(C)C (centres undefined),inactive
7,CN(C)C(=O)Nc1cccc(C(F)(F)F)c1,inactive
8,CN(C)NC(=O)CCC(=O)O,inactive
9,CN(C)C(=O)Cl,inactive
10,Clc1cnc(Oc2ccc(Oc3ncc(Cl)cc3Cl)cc2)c(Cl)c1,inactive
11,COP(=S)(OC)SCN1C(=O)c2ccccc2C1=O,inactive
12,COc1cc(-c2ccc(N)c(OC)c2)ccc1N,inactive
13,N#CN=C(N)N,inactive
14,O=S(=O)(O)OOS(=O)(=O)O,inactive
15,ClC(Cl)c1ccccc1,inactive
16,Cc1cc(Cl)ccc1OC(C)C(=O)O (centres undefined),inactive

row,Compound,outcome
1,COP(=S)(OC)Oc1ccc(SC)c(C)c1,inactive
2,CCOc1ccc(N)cc1,inactive
3,O=C(O)COc1ccccc1,inactive
4,ClCCOCCCl,inactive
5,CC(C)(C)C(=O)CCl,inactive
6,O=C(O)C(Br)Br,inactive
7,C=CC(=O)OCC(CC)CCCC (centres undefined),inactive
8,C/C=C/c1ccc2c(c1)OCO2,inactive
9,CCNc1nc(Cl)nc(NC(C)C)n1,inactive
10,Oc1c(Br)cc(Br)cc1Br,inactive
11,CN1C(=O)CCS(=O)(=O)C1c1ccc(Cl)cc1 (centres undefined),inactive
12,CC(C)CCCCCCOC(=O)c1ccccc1C(=O)OCCCCCCC(C)C,inactive
13,CCCCCCCCCCCCCCCCCC(=O)O,inactive
14,COS(=O)(=O)OC,inactive
15,OC[C@@H](O)[C@H]1O[C@@H]2O[C@H](C(Cl)(Cl)Cl)O[C@@H]2[C@H]1O,inactive

# Test: qHTS assay to identify small molecule antagonists of the retinoid-related orphan receptor gamma (ROR-gamma) signaling pathway - cell viability counter screen (AID 1159520; active = well fitted cell-killing curve with a large enough effect in the repeat runs; also: nearly all actives have a fitted effect of over 50% in size)
# Conditions: Tet-on RORgamma CHO cells viability, ATP luminescence, 16 h; series mostly up to 92.4 µM
# Summary of the method: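 Tet-on ROR gamma CHO cells were given compounds for 2 hr, then doxycycline hyclate at 1 uM final, and incubated 16 hr at 37 C. Viability was measured as ATP content by CellTiter-Glo luminescence.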
row,Compound,outcome
1,c1ccc2c(c1)CCCC2,inactive
2,CNc1cnn(-c2cccc(C(F)(F)F)c2)c(=O)c1Cl,inactive
3,CNC(=O)O/N=C/C(C)(C)S(C)(=O)=O,inactive
4,Nc1cccc(Cl)c1,inactive
5,CNC(=O)O/N=C(\SC)C(=O)N(C)C,inactive
6,COC(C)(C)CCCC(C)C/C=C/C(C)=C/C(=O)OC(C)C (centres undefined),inactive
7,CN(C)C(=O)Nc1cccc(C(F)(F)F)c1,inactive
8,CN(C)NC(=O)CCC(=O)O,inactive
9,CN(C)C(=O)Cl,inactive
10,Clc1cnc(Oc2ccc(Oc3ncc(Cl)cc3Cl)cc2)c(Cl)c1,inactive
11,COP(=S)(OC)SCN1C(=O)c2ccccc2C1=O,inactive
12,COc1cc(-c2ccc(N)c(OC)c2)ccc1N,inactive
13,N#CN=C(N)N,inactive
14,O=S(=O)(O)OOS(=O)(=O)O,inactive
15,ClC(Cl)c1ccccc1,inactive
16,Cc1cc(Cl)ccc1OC(C)C(=O)O (centres undefined),inactive

row,Compound,outcome
1,COP(=S)(OC)Oc1ccc(SC)c(C)c1,inactive
2,CCOc1ccc(N)cc1,inactive
3,O=C(O)COc1ccccc1,inactive
4,ClCCOCCCl,inactive
5,CC(C)(C)C(=O)CCl,inactive
6,O=C(O)C(Br)Br,inactive
7,C=CC(=O)OCC(CC)CCCC (centres undefined),inactive
8,C/C=C/c1ccc2c(c1)OCO2,inactive
9,CCNc1nc(Cl)nc(NC(C)C)n1,inactive
10,Oc1c(Br)cc(Br)cc1Br,inactive
11,CN1C(=O)CCS(=O)(=O)C1c1ccc(Cl)cc1 (centres undefined),inactive
12,CC(C)CCCCCCOC(=O)c1ccccc1C(=O)OCCCCCCC(C)C,inactive
13,CCCCCCCCCCCCCCCCCC(=O)O,inactive
14,COS(=O)(=O)OC,inactive
15,OC[C@@H](O)[C@H]1O[C@@H]2O[C@H](C(Cl)(Cl)Cl)O[C@@H]2[C@H]1O,inactive

# Source: PubChem BioAssay (Tox21)
